Data as given in PubChem BioAssay (EPA / NIEHS).
Results filed as inconclusive are left out. More than one record can exist for a structure, and the calls need not agree. Calls of active or inactive are those of the source. The calls were made as follows, unless noted: active = hit-call score of the fitted dose curve at least 0.9, where 1 is the maximum; inactive = score below 0.9.

Assays:
[1] = target: human RAR-related Orphan Receptor gamma (RORg), RORC (gene 6097) (UniProt P51449); experiment: ATG_RORg_TRANS: Attagene TRANS-FACTORIAL HepG2 Assay for human RAR-related Orphan Receptor gamma (RORg) (AID 2283011; active = hit-call score of the fitted dose curve at least 0.9, where 1 is the maximum)
How it was run: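 Transient MRTU transfection of HepG2 (TRANS format, exogenous NR-Gal4 chimera). 24 h dosing. Total RNA → oligo(dT) RT → PCR → 6-FAM labelling → HpaI cut → CE. Gain vs DMSO.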

[2] = target: Retinoic acid receptor RXR-alpha (Homo sapiens) (UniProt P19793); experiment: ATG_RXRa_TRANS: Attagene TRANS-FACTORIAL HepG2 Assay for human Retinoid X Receptor alpha (RXRa) (AID 2283012; active = hit-call score of the fitted dose curve at least 0.9, where 1 is the maximum)
How it was run: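 Chimeric NR-GAL4 trans-activation in HepG2, 24 h treatment; reporter transcripts quantified by fluorescence on capillary electrophoresis, analysed for upward change from DMSO.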

[3] = target: human Retinoid X Receptor beta (RXRb), RXRB (gene 6257) (UniProt P28702); experiment: ATG_RXRb_TRANS: Attagene TRANS-FACTORIAL HepG2 Assay for human Retinoid X Receptor beta (RXRb) (AID 2283013; active = hit-call score of the fitted dose curve at least 0.9, where 1 is the maximum)
How it was run: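 After a 24 h incubation with test chemical, transfected HepG2 cells carrying NR-Gal4 fusions and GAL4-UAS reporter transcription units yield RNA whose reporter cDNA is FAM-labelled, HpaI-cut and sized by capillary electrophoresis; increases over DMSO are scored.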

[4] = read-out: E-selectin (Homo sapiens) (UniProt P16581); experiment: BSK_3C_Eselectin: BioMAP Diversity Plus: 3C Assay for Eselectin Biomarker Activity (AID 2283015); conditions: primary human endothelial cells (HUVEC); actives raise or lower the signal
How it was run: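 HUVEC, 3C stimulation; compound exposure 24 h; E-selectin by ELISA; gain- or loss-of-signal fitted bidirectionally vs DMSO baseline.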

[5] = read-out: Interleukin-1 alpha (IL1a), IL1A (gene 3552); experiment: BSK_BE3C_IL1a: BioMAP Diversity Plus: BE3C Assay for Interleukin-1 alpha (IL1a) Biomarker Activity (AID 2283016); conditions: primary human bronchial epithelial cells; actives raise or lower the signal
How it was run: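 Measured in human lung primary bronchial epithelial cells: IL-1a by ELISA at 24 h after dosing, with bidirectional fitting against DMSO.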

[6] = read-out: Monocyte Chemoattractant Protein-1 (MCP1), CCL2 (gene 6347); experiment: BSK_3C_MCP1: BioMAP Diversity Plus: 3C Assay for Monocyte Chemoattractant Protein-1 (MCP1) Biomarker Activity (AID 2283017); conditions: primary human endothelial cells (HUVEC); actives raise or lower the signal
How it was run: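 HUVEC, 3C system; 24 h chemical exposure; MCP-1 by ELISA; bidirectional curve fit vs DMSO baseline.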

[7] = read-out: Monocyte Chemoattractant Protein-1 (MCP1), CCL2 (gene 6347); experiment: BSK_4H_MCP1: BioMAP Diversity Plus: 4H Assay for Monocyte Chemoattractant Protein-1 (MCP1) Biomarker Activity (AID 2283018); conditions: primary human endothelial cells (HUVEC); actives raise or lower the signal
How it was run: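 Primary human umbilical vein endothelium is exposed to chemical for 24 h before MCP-1 is assayed by ELISA. Concentration-response fitted bidirectionally relative to DMSO.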

[8] = read-out: Human Leukocyte Antigen - DR isotype (HLADR), HLA-DRA (gene 3122); experiment: BSK_3C_HLADR: BioMAP Diversity Plus: 3C Assay for Human Leukocyte Antigen - DR isotype (HLADR) Biomarker Activity (AID 2283019); conditions: primary human endothelial cells (HUVEC); actives raise or lower the signal
How it was run: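 HUVEC, 3C stimulation, 24 h post-dose; HLA-DR by ELISA; bidirectional curve fit vs DMSO baseline; gain or loss of signal scored.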

[9] = read-out: Interleukin-8 (IL8), CXCL8 (gene 3576); experiment: BSK_3C_IL8: BioMAP Diversity Plus: 3C Assay for Interleukin-8 (IL8) Biomarker Activity (AID 2283020); conditions: primary human endothelial cells (HUVEC); actives raise or lower the signal
How it was run: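 Using DMSO-treated wells as the baseline, bidirectional curve fitting was applied to ELISA-measured IL-8 from human umbilical vein endothelial cultures sampled 24 h after compound addition.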

[10] = target: human Vitamin D Receptor (VDR), VDR (gene 7421) (UniProt P11473); experiment: ATG_VDR_TRANS: Attagene TRANS-FACTORIAL HepG2 Assay for human Vitamin D Receptor (VDR) (AID 2283022; active = hit-call score of the fitted dose curve at least 0.9, where 1 is the maximum)
How it was run: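 RT-PCR/capillary electrophoresis read-out of reporter mRNA induction in transiently transfected HepG2; 24 h dosing; chimeric NR-Gal4 (TRANS format); gain-of-signal fit against DMSO baseline.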

[11] = BSK_3C_SRB: Viability Assessment in the BioMAP Diversity Plus: 3C Assay (AID 2283023); conditions: primary human endothelial cells (HUVEC);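 also: cells read 24 h after compound dosing; fitted both ways against DMSO so a hit may be signal rise or drop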
How it was run: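 HUVEC, 24 h post-dose; 10% TCA fix, 0.1% SRB stain, A560 nm. Bidirectional curve fit vs DMSO negative control.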

[12] = read-out: Matrix Metallopeptidase 1 (MMP1), MMP1 (gene 4312); experiment: BSK_BE3C_MMP1: BioMAP Diversity Plus: BE3C Assay for Matrix Metallopeptidase 1 (MMP1) Biomarker Activity (AID 2283024); conditions: primary human bronchial epithelial cells; actives raise or lower the signal
How it was run: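 In this multiplexed primary-cell system, human bronchial epithelium received chemicals for 24 h before an ELISA for MMP1. Values reflect bidirectional fits normalised to the DMSO baseline.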

[13] = BSK_3C_Vis: BioMAP Diversity Plus: 3C Assay for Morphology Visualization (AID 2283025); conditions: primary human endothelial cells (HUVEC);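 also: fitted both ways so gain or loss versus DMSO counts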;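 as to AC50: light microscopy image of cell morphology used as background control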
How it was run: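 Light-microscopy morphology readout, 24 h exposure, human primary umbilical vein endothelium; analysed relative to DMSO with bidirectional fitting.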

[14] = read-out: Pselectin, SELP (gene 6403); experiment: BSK_4H_Pselectin: BioMAP Diversity Plus: 4H Assay for Pselectin Biomarker Activity (AID 2283026); conditions: primary human endothelial cells (HUVEC); actives raise or lower the signal
How it was run: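 Bidirectional fits against DMSO gave the endpoint. Cells: primary human umbilical vein endothelium, chemical-treated for 24 h before ELISA detection of P-selectin.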

[15] = BSK_4H_SRB: Viability Assessment in the BioMAP Diversity Plus: 4H Assay (AID 2283027); conditions: primary human endothelial cells (HUVEC);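 also: cells exposed to compound for 24 h before staining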;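 as to AC50: curves fitted both ways versus DMSO so AC50 may be loss or gain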
How it was run: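 Cytotoxicity readout: sulforhodamine B (0.1%) staining of total protein after 10% TCA fixation, measured at 560 nm in human umbilical vein endothelium at 24 h. DMSO set the baseline; fitting was bidirectional.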

[16] = BSK_BE3C_SRB: Viability Assessment in the BioMAP Diversity Plus: BE3C Assay (AID 2283028); conditions: primary human bronchial epithelial cells;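 as to AC50: fitted both ways so AC50 may mark signal gain or loss versus DMSO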
How it was run: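 Primary human bronchial epithelium; chemical dosing, 24 h; 10% TCA fix, 0.1% SRB stain, A560; bidirectional fit vs DMSO baseline.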

[17] = read-out: Thrombomodulin, THBD (gene 7056); experiment: BSK_3C_Thrombomodulin: BioMAP Diversity Plus: 3C Assay for Thrombomodulin Biomarker Activity (AID 2283029); conditions: primary human endothelial cells (HUVEC); actives raise or lower the signal
How it was run: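 In a multiplexed primary-cell system, human umbilical vein endothelium received chemical and was assayed 24 h later for thrombomodulin by ELISA. Parallel cultures were SRB-stained (0.1% SRB after 10% TCA fixation, read at 560 nm) to flag cytotoxicity.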

[18] = read-out: Urokinase-type plasminogen activator receptor (uPAR), PLAUR (gene 5329); experiment: BSK_4H_uPAR: BioMAP Diversity Plus: 4H Assay for Urokinase-type plasminogen activator receptor (uPAR) Biomarker Activity (AID 2283030); conditions: primary human endothelial cells (HUVEC); actives raise or lower the signal
How it was run: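 HUVEC, 24 h post-dose; uPAR by ELISA; bidirectional fit vs DMSO baseline.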

[19] = read-out: Monokine induced gamma interferon (MIG), CXCL9 (gene 4283); experiment: BSK_3C_MIG: BioMAP Diversity Plus: 3C Assay for Monokine induced gamma interferon (MIG) Biomarker Activity (AID 2283021); conditions: primary human endothelial cells (HUVEC); actives raise or lower the signal;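 as to AC50: MIG protein level measured by immunoassay in the treated endothelial cultures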
How it was run: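 ELISA-measured MIG in dosed HUVEC 3C cultures at 24 h, analysed by bidirectional fitting with DMSO defining baseline activity.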

[20] = target: human Thyroid Receptor alpha (THRa1), THRA (gene 7067) (UniProt P10827); experiment: ATG_THRa1_TRANS: Attagene TRANS-FACTORIAL HepG2 Assay for human Thyroid Receptor alpha (THRa1) (AID 2283014; active = hit-call score of the fitted dose curve at least 0.9, where 1 is the maximum)
How it was run: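 Transient HepG2 transfection, NR-Gal4 chimera driving GAL4-UAS reporters; 24 h compound exposure; total RNA, oligo(dT) RT, PCR, fluorescent primer extension, capillary electrophoresis. Upward direction vs DMSO control.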

Measured: AC50

Sequence of E-selectin (Homo sapiens) (P16581 whole entry, looked up): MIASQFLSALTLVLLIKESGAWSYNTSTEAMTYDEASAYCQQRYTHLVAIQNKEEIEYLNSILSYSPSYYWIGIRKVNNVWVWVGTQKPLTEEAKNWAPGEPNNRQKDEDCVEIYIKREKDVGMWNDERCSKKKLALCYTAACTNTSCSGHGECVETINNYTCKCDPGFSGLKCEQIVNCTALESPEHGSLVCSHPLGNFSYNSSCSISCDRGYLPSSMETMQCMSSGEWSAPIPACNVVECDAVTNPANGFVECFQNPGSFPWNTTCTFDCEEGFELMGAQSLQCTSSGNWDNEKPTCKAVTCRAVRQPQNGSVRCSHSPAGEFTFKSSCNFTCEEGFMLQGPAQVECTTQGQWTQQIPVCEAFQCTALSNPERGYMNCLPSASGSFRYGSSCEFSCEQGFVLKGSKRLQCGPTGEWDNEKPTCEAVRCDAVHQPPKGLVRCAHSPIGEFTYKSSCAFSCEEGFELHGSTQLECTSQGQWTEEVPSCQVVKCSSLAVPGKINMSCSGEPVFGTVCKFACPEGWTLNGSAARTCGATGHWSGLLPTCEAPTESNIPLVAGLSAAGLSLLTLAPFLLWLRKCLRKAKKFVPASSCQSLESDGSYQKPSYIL
Sequence of human RAR-related Orphan Receptor gamma (RORg), RORC (gene 6097) (P51449 whole entry, looked up, the tested form may be a part): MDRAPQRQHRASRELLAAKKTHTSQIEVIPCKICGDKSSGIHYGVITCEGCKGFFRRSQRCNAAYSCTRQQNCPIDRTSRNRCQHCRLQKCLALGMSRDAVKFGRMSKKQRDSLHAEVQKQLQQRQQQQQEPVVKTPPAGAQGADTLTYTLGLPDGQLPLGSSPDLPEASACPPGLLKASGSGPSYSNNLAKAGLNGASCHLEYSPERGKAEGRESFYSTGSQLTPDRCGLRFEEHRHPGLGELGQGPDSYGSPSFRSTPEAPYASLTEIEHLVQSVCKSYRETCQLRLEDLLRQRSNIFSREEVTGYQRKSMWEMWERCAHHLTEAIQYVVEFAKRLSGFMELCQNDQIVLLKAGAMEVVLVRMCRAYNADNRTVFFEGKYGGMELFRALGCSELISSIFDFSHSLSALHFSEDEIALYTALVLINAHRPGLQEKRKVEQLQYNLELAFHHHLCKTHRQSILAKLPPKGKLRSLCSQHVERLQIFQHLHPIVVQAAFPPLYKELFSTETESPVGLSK
Sequence of human Vitamin D Receptor (VDR), VDR (gene 7421) (P11473 whole entry, looked up, the tested form may be a part): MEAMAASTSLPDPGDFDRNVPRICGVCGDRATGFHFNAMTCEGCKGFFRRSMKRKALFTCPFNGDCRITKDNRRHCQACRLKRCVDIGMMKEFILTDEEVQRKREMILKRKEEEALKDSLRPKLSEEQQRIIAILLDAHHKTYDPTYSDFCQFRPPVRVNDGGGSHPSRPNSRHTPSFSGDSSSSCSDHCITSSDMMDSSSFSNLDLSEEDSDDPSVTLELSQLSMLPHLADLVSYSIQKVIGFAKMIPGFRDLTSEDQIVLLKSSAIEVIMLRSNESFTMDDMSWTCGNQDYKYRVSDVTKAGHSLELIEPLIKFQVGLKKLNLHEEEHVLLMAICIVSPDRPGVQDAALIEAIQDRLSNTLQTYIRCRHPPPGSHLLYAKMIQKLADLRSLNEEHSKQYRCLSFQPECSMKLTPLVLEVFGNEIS
Sequence of human Retinoid X Receptor beta (RXRb), RXRB (gene 6257) (P28702 whole entry, looked up, the tested form may be a part): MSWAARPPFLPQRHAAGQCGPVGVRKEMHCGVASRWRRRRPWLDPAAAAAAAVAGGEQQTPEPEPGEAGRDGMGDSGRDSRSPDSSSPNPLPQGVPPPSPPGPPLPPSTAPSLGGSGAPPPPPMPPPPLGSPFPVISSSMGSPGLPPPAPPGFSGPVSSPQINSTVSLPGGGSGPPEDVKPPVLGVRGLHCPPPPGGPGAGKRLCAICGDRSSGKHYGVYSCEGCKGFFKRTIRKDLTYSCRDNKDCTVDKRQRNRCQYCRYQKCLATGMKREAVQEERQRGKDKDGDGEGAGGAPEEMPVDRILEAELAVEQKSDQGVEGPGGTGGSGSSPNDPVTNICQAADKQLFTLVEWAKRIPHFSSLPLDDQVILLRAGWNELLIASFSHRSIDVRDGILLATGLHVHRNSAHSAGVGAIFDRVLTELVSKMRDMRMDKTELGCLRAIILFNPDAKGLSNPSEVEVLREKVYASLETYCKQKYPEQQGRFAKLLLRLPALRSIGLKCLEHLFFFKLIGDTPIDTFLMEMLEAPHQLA
Sequence of Retinoic acid receptor RXR-alpha (Homo sapiens) (P19793 whole entry, looked up, the tested form may be a part): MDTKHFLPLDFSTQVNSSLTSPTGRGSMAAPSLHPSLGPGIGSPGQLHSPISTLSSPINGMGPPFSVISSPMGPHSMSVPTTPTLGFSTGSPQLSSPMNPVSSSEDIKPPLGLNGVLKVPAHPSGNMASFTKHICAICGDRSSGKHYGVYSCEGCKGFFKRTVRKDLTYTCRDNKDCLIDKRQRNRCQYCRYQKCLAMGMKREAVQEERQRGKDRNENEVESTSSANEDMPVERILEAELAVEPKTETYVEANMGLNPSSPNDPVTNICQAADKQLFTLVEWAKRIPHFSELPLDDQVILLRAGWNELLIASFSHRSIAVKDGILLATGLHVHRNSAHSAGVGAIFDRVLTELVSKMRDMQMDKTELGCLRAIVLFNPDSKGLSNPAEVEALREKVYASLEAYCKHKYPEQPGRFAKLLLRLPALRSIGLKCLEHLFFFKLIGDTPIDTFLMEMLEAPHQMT
Sequence of human Thyroid Receptor alpha (THRa1), THRA (gene 7067) (P10827 whole entry, looked up, the tested form may be a part): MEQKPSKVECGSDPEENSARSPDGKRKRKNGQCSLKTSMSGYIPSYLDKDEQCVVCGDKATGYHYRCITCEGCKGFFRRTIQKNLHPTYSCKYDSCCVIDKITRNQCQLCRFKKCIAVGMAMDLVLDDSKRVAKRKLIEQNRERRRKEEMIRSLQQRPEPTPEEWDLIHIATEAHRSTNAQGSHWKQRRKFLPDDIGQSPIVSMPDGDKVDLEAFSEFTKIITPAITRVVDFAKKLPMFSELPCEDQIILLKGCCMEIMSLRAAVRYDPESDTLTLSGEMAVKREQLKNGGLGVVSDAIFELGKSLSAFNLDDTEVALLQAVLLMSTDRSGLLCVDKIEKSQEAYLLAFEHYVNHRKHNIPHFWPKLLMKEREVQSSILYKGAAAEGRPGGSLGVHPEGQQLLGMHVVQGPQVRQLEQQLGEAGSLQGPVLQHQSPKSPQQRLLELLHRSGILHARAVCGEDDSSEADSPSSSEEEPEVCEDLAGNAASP

COc1cc(C(=O)NC2CCN(C)CC2)ccc1Nc1ncc2c(n1)N(C1CCCC1)CC(F)(F)C(=O)N2C
active: [4] 17.2 µM | [5] 10.2 µM | [6] 12 µM | [7] 5.15 µM | [8] 4.47 µM | [9] 7.74 µM | [11] 18.6 µM | [12] 7.76 µM | [13] 18.6 µM | [14] 3.57 µM | [15] 13.5 µM | [16] 28.2 µM | [18] 7.45 µM
inactive: [1] | [2] | [3] | [10] | [17]

O=CCCCC=O
active: [4] 33.7 µM | [5] 33.2 µM | [8] 29.5 µM | [11] 31.7 µM | [14] 30.7 µM
not listed: [20]
inactive: all other assays above

CC/C(=C(/CC)c1ccc(O)cc1)c1ccc(O)cc1
active: [3] 6.68 µM [middle of 4 runs] | [4] 31.5 µM | [5] 29.9 µM | [6] 31 µM | [7] 15.9 µM | [8] 27.7 µM | [9] 32.6 µM | [19] 35.8 µM | [11] 20 µM | [12] 35.1 µM | [13] 8.57 µM | [14] 20 µM | [15] 22.8 µM | [16] 33.6 µM | [18] 17.8 µM
inactive: [2] | [3] | [10] | [17]

c1ccc2ccccc2c1
inactive: [1] | [2] | [3] | [20] | [4] | [5] | [6] | [7] | [8] | [9] | [19] | [10] | [11] | [12] | [13] | [14] | [15] | [16] | [17] | [18]
active: [3] 38.9 µM

CO[C@H]1/C=C/O[C@@]2(C)Oc3c(C)c(O)c4c(O)c(c(/C=N/N5CCN(C)CC5)c(O)c4c3C2=O)NC(=O)/C(C)=C\C=C\[C@H](C)[C@H](O)[C@@H](C)[C@@H](O)[C@@H](C)[C@H](OC(C)=O)[C@@H]1C
not listed: [3] | [12] | [19]
inactive: all other assays above

CN(C[C@@H](CC[N+]12CCC(C3CCCCC3)(CC1)CC2)c1ccc(Cl)c(Cl)c1)C(=O)c1cc(C(F)(F)F)cc(C(F)(F)F)c1
inactive: [1] | [2] | [3] | [20] | [10] | [17]
active: [4] 27.5 µM | [5] 27.6 µM | [6] 21.1 µM | [7] 27.2 µM | [8] 14.6 µM | [9] 24.3 µM | [11] 12.9 µM | [12] 23.5 µM | [13] 13.3 µM | [14] 29.2 µM | [15] 16.5 µM | [16] 13 µM | [18] 29.1 µM
